Hits are enriched below; roughly 14% of the tested compounds scored in any of these assays.
NS1 inh: qHTS Assay for Inhibitors of Influenza NS1 Protein Function; 270,000 tested, 0.4% active; Potency, µM (top dose mostly 46.1 µM), for inactives: at the top dose activity, positive = more growth; calls by dose curve; note: potency is the fitted concentration of half-maximal effect; actives are rising curves; nearly all actives have a fitted effect of over 50% in size
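Growth recovery, yeast-based: influenza A NS1 expressed in S. cerevisiae causes slow growth, and suppressors are detected by OD600. The parent strain without NS1 is used as positive control.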
Cycloheximide cs: Cycloheximide Counterscreen for Small Molecule Inhibitors of Shiga Toxin. AID 2314, 2010. max response, %. 300,000 tested, 12% active. cell reporter, cycloheximide protein synthesis inhibition counterscreen; in the data active = max response mostly above about 13%, no sharp cut-off; inactive = mostly below about 14%; note: read at 38.3 µM for the half of the compounds with a filed dose; 0% is about no effect
Giardia FBPA inh: qHTS Assay for Inhibitors of Fructose-1,6-bisphosphate Aldolase from Giardia Lamblia | A8B2U2 | purified Giardia FBPA | Potency, µM (series often up to 59.6 µM), inactives show at the top dose activity, negative = inhibition, most hits filed as inhibitors | 290,000 tested, 0.71% active | AID 2451, 2010; note: potency is the fitted concentration of half-maximal effect; % is set by controls: 0 for no effect and ±100 for the full control effect; nearly all actives have a fitted effect of over 55% in size
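40 nM FBPA preincubated 10 min at RT with compound (up to 57.5 uM final), then substrate plus GAPDH/TPI/NAD/arsenate coupling and diaphorase/resazurin added. Fluorescence read after 20 min at RT, 525/598 nm.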
LmPK inhibitor: qHTS Assay for Inhibitors of Leishmania Mexicana Pyruvate Kinase (LmPK); Q27686; purified LmPK, Kinase-Glo ATP luminescence, 1 h; Potency, µM (doses to about 57.5 µM), without a hit: at the highest dose activity change, negative = inhibition, hits mostly inhibitors; 290,000 tested, 0.37% active; AID 1721, 2009; note: potency is the fitted concentration of half-maximal effect; % is set by controls: 0 for no effect and ±100 for the full control effect
Target sequence (Q27686 whole entry, looked up): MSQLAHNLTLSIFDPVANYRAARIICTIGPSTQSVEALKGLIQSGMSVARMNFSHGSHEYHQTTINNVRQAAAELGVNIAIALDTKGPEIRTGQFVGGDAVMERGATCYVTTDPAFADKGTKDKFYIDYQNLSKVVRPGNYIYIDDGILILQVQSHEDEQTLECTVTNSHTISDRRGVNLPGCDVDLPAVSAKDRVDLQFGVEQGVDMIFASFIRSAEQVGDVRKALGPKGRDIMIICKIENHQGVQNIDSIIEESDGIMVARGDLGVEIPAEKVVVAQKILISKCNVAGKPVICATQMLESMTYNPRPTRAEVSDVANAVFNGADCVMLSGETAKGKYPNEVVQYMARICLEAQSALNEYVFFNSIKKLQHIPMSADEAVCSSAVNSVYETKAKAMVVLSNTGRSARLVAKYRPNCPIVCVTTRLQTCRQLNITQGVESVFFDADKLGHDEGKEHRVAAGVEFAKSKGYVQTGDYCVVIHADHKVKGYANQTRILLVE
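Purified LmPK (0.1 nM) with 0.5 mM PEP and 0.1 mM ADP in imidazole buffer pH 7.2 with MgCl2/KCl, 1 h at room temperature. ATP formed was read by luciferase luminescence and normalized to no-enzyme and uninhibited controls.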
Shiga toxin inh: A qHTS for Small Molecule Inhibitors of Shiga Toxin; Vero cells, Shiga toxin protein synthesis inhibition reporter; inhibition, % at 38.7 µM; 290,000 tested, 9.2% active; in the data active = inhibition mostly above about 28%, no sharp cut-off; inactive = mostly below about 43%; note: 0% is about no effect
* marks the source's active call; other numbers are inactive results; i = inactive; ? = inconclusive; nt = not tested or not shown; + = active, no number; [ ] = dose if it differs, or a comment. Unless noted, calls come from the whole dose curve; as a rule, active = well fitted curve in the direction sought with a large enough effect; inconclusive = small, poorly fitted or top-dose-only effect, or another doubt; inactive = no such curve, though single readings can be large; an effect the other way counts as inactive or inconclusive.

SMILES	NS1 inh	Cycloheximide cs	Giardia FBPA inh	LmPK inhibitor	Shiga toxin inh
Cc1ccc(NC(=O)c2c(-c3ccccc3Cl)noc2C)nc1	-7.2%	-1.3	1.3%	1.7%	8.3
COCC(=O)N1CCC2(CCN(Cc3ccncc3)CC2)CC1	nt	nt	1.4%	nt	nt
Cc1ncoc1C(=O)NC1CC(C)(C)Cc2c1cnn2-c1ccc(F)cc1 (stereo not drawn)	8.9%	3.4	nt	-4.4%	9.9
O=C(NC(=S)Nc1ccc2ncccc2c1)c1ccccc1	nt	51.8*	?	6.2%	74.7*
CCCN(CCC)S(=O)(=O)c1cccc(C(=O)N=c2sccn2C)c1	8.0%	-1.8	nt	-0.9%	7.4
O=S(=O)(c1ccccc1)N1CCC[C@@]2(CCN(c3ncccn3)C2)C1	nt	nt	1.0%	nt	nt
Cc1ccc(NC(=O)c2ccccn2)c(Br)c1	nt	52.2*	-6.8%	-1.7%	88.7*
O=S(=O)(Nc1c(Br)cc(Br)c2cccnc12)C1CC1	nt	-5.1	nt	nt	-3.9
CN(C)c1cccc2c1C(=O)c1ccccc1C2=O	-10.6%	13.3*	?	-15.2%	27.1
O=C(Nc1cccc(F)c1)N1CCCC2(CCN(C(=O)c3ccncc3)CC2)C1	nt	nt	4.5%	nt	nt
Cc1ccc(CN=c2c([N+](=O)[O-])nn(-c3ccc(Cl)cc3)n2O)cc1	8.9%	43.7*	-17.3%	-0.8%	33.5
O=C(C1=C(O)C(=O)N(CCCN2CCOCC2)C1c1ccccn1)c1cccs1 (stereo not drawn)	-11.9%	75.4*	-8.4%	-17.5%	43.1*
COc1ccc(N2CCN(CCCNC(=O)CN3C(=O)COc4ccccc43)CC2)cc1	-1.1%	6.9	-6.2%	1.8%	-5.3
Cc1ccc(-c2cc(=O)c3cc(F)ccc3[nH]2)cc1	11.1%	15.7*	7.2%	-0.2%	17.7
O=C(NCc1ccco1)Nc1ccccc1Cl	-5.5%	18.3*	-0.1%	0.1%	73.9*
O=C(NNC(=O)C1CCN(c2ncccn2)CC1)c1ccc(F)cc1	-6.1%	-2.5	-10.4%	2.7%	-6.0
Brc1ccc(-c2csc(-c3c[nH]c4ccccc34)n2)cc1	-15.9%	34.0*	0.6%	0.8%	86.4*
COC(=O)CCC(=O)OC1(C)C(=O)C2=CN(C(CO)CO)C(c3ccc(OC)cc3)=CC2=C(Br)C1=O (stereo not drawn)	-1.8%	-3.3	0.629µM*	-2.2%[11.5 µM]	-5.5
COC(=O)[C@@]1(Cc2ccc(F)cc2)[C@H]2c3cc(C(=O)N4CCCC4)n(Cc4ccccn4)c3C[C@H]2CN1C(=O)c1ccccc1	nt	nt	-0.8%	nt	nt
CCOC(=O)N/N=C(\C)c1ccc(Br)cc1	-3.6%	30.6*	2.5%	1.4%	64.9
CC(=O)Nc1ccc(OCC(O)Cn2ccnc2)cc1 (stereo not drawn)	-1.6%	35.3*	-1.4%	-2.0%	78.0*
COc1ccc(NC(=S)NCc2ccccc2)c(OC)c1	1.2%	-1.3	4.2%	1.7%	-9.1
Cc1cccc(NC(=O)[C@@H](CC(C)C)NC(=O)[C@@H]2Cc3ccccc3CN2)c1	-0.2%	14.8	nt	2.8%	18.3
CSc1cccc(NS(=O)(=O)c2cn(C)cn2)c1	9.1%	-0.9	6.4%	-1.5%	3.2
O=C(O)CCNC(=S)Nc1cccc(F)c1	?	-2.9	-1.3%	-4.7%	-11.1
SMILES	NS1 inh	Cycloheximide cs	Giardia FBPA inh	LmPK inhibitor	Shiga toxin inh
O=C1C(Cl)=C(N2CCCCCC2)C(=O)N1c1ccc(Cl)cc1	-8.3%	12.3*	-8.9%	-1.9%	17.8
O=C(c1sc2cc([N+](=O)[O-])ccc2c1Cl)N1CCCCC1	3.9%	19.6	-3.5%	-7.1%	0.0
C/C(=C\C(=S)Nc1ccccc1)Nc1ccc2ccccc2c1	-45.0%	74.5*	1.99µM*	-3.8%	143.1*
O=C(c1ccncc1)N1N=C(c2ccc(Br)cc2)CC1c1ccccc1O (stereo not drawn)	-7.2%	-4.3	1.0%	-6.7%	-7.5
O=C1CC(N2CCOCC2)=NN1c1ccc([N+](=O)[O-])cc1	1.3%	18.0*	-12.8%	-0.5%	29.4
CCCCc1c(C)nc2ccc(C(=O)OCC)cc2c1Cl	-2.5%	6.3	5.6%	-12.5%	-7.0
Cc1cc2ncn(/N=C/c3cccnc3)c2cc1C	-133.5%	-1.8	0.9%	0.1%	-10.5
O=C1CCCC2=C1C1O[C@](c3ccsc3)(Cc3c1ccc1ccccc31)O2	-2.4%	14.7*	14.8%[12.9 µM]	0.7%[11.5 µM]	i
COc1ccccc1NC(=O)C1CCCN(S(=O)(=O)c2ccc(-n3cnnn3)cc2)C1 (stereo not drawn)	4.0%	-12.1	nt	-1.9%	-12.8
Cc1cc(C)nc(S/C=C/C(=O)c2ccc(F)cc2)n1	-5.6%	36.6*	1.9%	2.7%	68.0*
COC(=O)c1sccc1NC(=O)Nc1ccc(Cl)c(Cl)c1	-57.1%	27.3*	0.7%	-2.4%	23.3
COc1ccccc1-c1nnc(N)s1	2.0%	3.7	-6.5%	9.3%	-2.7
Nc1cc2c(cc1O)CCCC2	3.5%	51.4*	?	-14.6%	136.3
Cc1nc(-c2cccc(Br)c2)ccc1C(=O)O	nt	-4.2	13.6%	3.6%	4.4
CCN(CC)CCNC(=O)C1CCN(S(=O)(=O)c2c(C)noc2/C=C/c2ccccc2F)CC1	-12.8%	-1.9	nt	-7.2%	-6.1
O=C(Cc1cccs1)NCc1ccco1	-2.1%	-3.2	3.7%	-5.7%	10.4
Nc1c(Cl)ncnc1N/N=C/c1ccc(O)cc1	-5.5%	25.6*	-21.7%	?	47.1*
CCC(OC(=O)C1=Cc2ccccc2OC1)C(=O)NCc1ccco1 (stereo not drawn)	0.6%	6.9	6.0%	-2.1%	17.2
COC(=O)[C@@H]1CCCN1C(=O)[C@@H](C)CO	nt	nt	-1.4%[12.9 µM]	nt	nt
Cc1cccc2nc(COc3ccc4ccccc4c3Br)cn12	-37.8%	46.0*	-3.8%	7.3%	48.4*
Cc1cccc(N2CCC(N=CN(C)C)=N2)c1	nt	41.3*	-14.6%	-4.0%	99.6*
COc1ccc2c(c1)NC(c1cc(Cl)cc(Cl)c1O)c1cccn1-2 (stereo not drawn)	2.9%	-2.9	-3.6%	-0.8%	-1.6
